Laboratory results from PubChem BioAssay AID720519 (National Center for Advancing Translational Sciences (NCATS), 2013).
Records with an inconclusive call do not appear. The call rests on the fitted dose curve; in most records, active means well fitted activation curve with a large enough effect; inconclusive means small, poorly fitted or top-dose-only effect; inactive means flat fitted curve, though single readings scatter.

Assay: qHTS for Inhibitors of Cell Surface uPA Generation: Confirmatory Assay for Cherry-picked Compounds; further: 0% is about no effect
Conditions: cell surface uPA activity generation, qHTS confirmation; series mostly up to 115 µM; inhibition: at the top concentration
Outline: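 RAW 264.7 cells at 4000/well, incubated overnight, then treated with compounds. After 24 h at 37 C, viability was read by ATPlite luminescence. An increase in signal indicates blocked uPA-dependent LF entry.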

inhibition, inactive:
COc1ccc(C(=O)c2sc(Nc3ccccc3)nc2N)cc1 9.15%
CC1CCCCN1C(=O)CSc1nc2ncccc2[nH]1 (centres undefined) -2.7%
COc1ccccc1-c1ccc(SCC(=O)NCCc2ccccc2)nn1 -1.94%
Cc1ccc(NC(=O)CC2OC(=O)c3ccccc32)cc1S(=O)(=O)N1CCOCC1 (centres undefined) -0.704%
Cc1cc(COc2ccccc2)oc1C(=O)O -1.25%
O=C(NCC1CCCO1)c1c(O)c2cccc3c2n(c1=O)CCC3 (centres undefined) -3.48%
Cc1ccc(Cl)c(N/C=C/C(=O)c2ccccc2)c1 -2.75%
COc1ccc(CCNC(=O)COC(=O)CNS(=O)(=O)c2ccc(SC)c([N+](=O)[O-])c2)cc1 0.698%
CS(=O)(=O)c1ccc(Cl)c(NC(=O)COC(=O)CNC(=O)c2cccs2)c1 -0.838%
COc1cc(NC(=O)CSc2nnc3ccc(-c4ccncc4)nn23)cc(OC)c1 1.04%
Cc1c(NC(=S)Nc2ccc(Cl)cc2)c(=O)n(-c2ccccc2)n1C -0.742%
CCOC(=O)CC(=O)CSc1nc2c(C)c(C)ccc2cc1C 0.709%
Cc1cc(/C=N/NC(=O)c2ccccc2F)c(C)n1-c1ccccc1 -1.81%
O=C(COc1ccccc1F)NCC(c1ccc(F)cc1)N1CCOCC1 (centres undefined) -0.649%
O=C1NC(CCc2ccccc2)C(=O)N1Cc1ccccc1Cl (centres undefined) 5%
CCn1c2ccccc2c2n[nH]c(=S)nc21 -1.42%
CC(=O)Oc1ccccc1C(=O)Nc1ccccc1C(=O)N1CCCC1 -1.4%
Clc1ccccc1N1CCN(c2ncnc3nc[nH]c23)CC1 -0.597%
O=C(c1cc(COc2ccc(F)cc2Cl)on1)N1CCCCCC1 -1.5%
